# Measured values as given in PubChem BioAssay (EPA / NIEHS).
# Where “and” joins values, the source holds several entries; their conditions need not be identical. Equal values may be shown once. A structure can be active in one record and inactive in another. Calls of active or inactive are those of the source. The calls were made as follows: active = hit-call score of the fitted dose curve at least 0.9, where 1 is the maximum; inactive = score below 0.9.
# Assays:
# [1] = read-out: Monokine induced gamma interferon (MIG), CXCL9 (gene 4283); assay: BSK_3C_MIG: BioMAP Diversity Plus: 3C Assay for Monokine induced gamma interferon (MIG) Biomarker Activity (AID 2283021); conditions: primary human endothelial cells (HUVEC); actives raise or lower the signal;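 as to AC50: MIG protein level measured by immunoassay in the treated endothelial cultures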
# How it was run: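 ELISA measurement of MIG in human umbilical vein endothelial cells 24 h after treatment. Cytotoxicity tracked by SRB staining in parallel cultures; gain or loss of signal fitted relative to DMSO.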
# [2] = BSK_3C_SRB: Viability Assessment in the BioMAP Diversity Plus: 3C Assay (AID 2283023); conditions: primary human endothelial cells (HUVEC);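 also: fitted both ways against DMSO so a hit may be signal rise or drop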
# How it was run: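 Absorbance at 560 nm of sulforhodamine B-stained (0.1%) total protein served as a cytotoxicity readout in human umbilical vein endothelial cells, 24 h after chemical treatment. Signal was fitted bidirectionally relative to DMSO.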
# [3] = read-out: Matrix Metallopeptidase 1 (MMP1), MMP1 (gene 4312); assay: BSK_BE3C_MMP1: BioMAP Diversity Plus: BE3C Assay for Matrix Metallopeptidase 1 (MMP1) Biomarker Activity (AID 2283024); conditions: primary human bronchial epithelial cells; actives raise or lower the signal
# How it was run: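 ELISA measurement of MMP-1 after 24 h compound exposure of primary human bronchial epithelial cells. Changes in either direction fitted relative to DMSO; parallel SRB staining checked overt cytotoxicity.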
# [4] = BSK_3C_Vis: BioMAP Diversity Plus: 3C Assay for Morphology Visualization (AID 2283025); conditions: primary human endothelial cells (HUVEC);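 also: fitted both ways so gain or loss versus DMSO counts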;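 as to AC50: light microscopy image of cell morphology used as background control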
# How it was run: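 Light-microscopy visualization of HUVEC cultures at 24 h post-treatment, with DMSO as baseline for bidirectional fitting.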
# [5] = read-out: Pselectin, SELP (gene 6403); assay: BSK_4H_Pselectin: BioMAP Diversity Plus: 4H Assay for Pselectin Biomarker Activity (AID 2283026); conditions: primary human endothelial cells (HUVEC); actives raise or lower the signal
# How it was run: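 ELISA of surface P-selectin on HUVEC, 24 h after dosing, with parallel SRB staining (0.1% after 10% TCA fixation, 560 nm) for overt cytotoxicity. Activity fitted in both directions relative to DMSO.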
# [6] = BSK_4H_SRB: Viability Assessment in the BioMAP Diversity Plus: 4H Assay (AID 2283027); conditions: primary human endothelial cells (HUVEC);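 also: cells exposed to compound for 24 h before staining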;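 as to AC50: curves fitted both ways versus DMSO so AC50 may be loss or gain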
# How it was run: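 Cytotoxicity read-out in primary human endothelial cells: after 24 h compound exposure, cells were TCA-fixed (10%), stained with 0.1% SRB and absorbance taken at 560 nm. Values fitted in both directions relative to DMSO.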
# [7] = BSK_BE3C_SRB: Viability Assessment in the BioMAP Diversity Plus: BE3C Assay (AID 2283028); conditions: primary human bronchial epithelial cells;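 as to AC50: fitted both ways so AC50 may mark signal gain or loss versus DMSO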
# How it was run: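 Cells (human bronchial epithelial, primary) are treated with chemicals, and after 24 h the parallel cultures are fixed in 10% TCA. These are then stained with 0.1% SRB and read at 560 nm. Gain or loss of signal is fitted relative to DMSO.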
# [8] = read-out: Thrombomodulin, THBD (gene 7056); assay: BSK_3C_Thrombomodulin: BioMAP Diversity Plus: 3C Assay for Thrombomodulin Biomarker Activity (AID 2283029); conditions: primary human endothelial cells (HUVEC); actives raise or lower the signal
# How it was run: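 ELISA measurement of thrombomodulin on HUVEC surface 24 h after chemical dosing; activity fitted in both directions relative to DMSO vehicle.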
# [9] = read-out: Urokinase-type plasminogen activator receptor (uPAR), PLAUR (gene 5329); assay: BSK_4H_uPAR: BioMAP Diversity Plus: 4H Assay for Urokinase-type plasminogen activator receptor (uPAR) Biomarker Activity (AID 2283030); conditions: primary human endothelial cells (HUVEC); actives raise or lower the signal
# How it was run: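 Cell-surface uPAR ELISA signal, measured 24 h after dosing human umbilical vein endothelial cells, was analyzed with bidirectional fitting relative to DMSO. Parallel SRB staining of total protein tracked overt cytotoxicity.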
# [10] = read-out: Vascular cell adhesion molecule 1 (VCAM1), VCAM1 (gene 7412); assay: BSK_4H_VCAM1: BioMAP Diversity Plus: 4H Assay for Vascular cell adhesion molecule 1 (VCAM1) Biomarker Activity (AID 2283033); conditions: primary human endothelial cells (HUVEC); actives raise or lower the signal;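 as to outcome: cell-surface VCAM-1 protein measured by ELISA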
# How it was run: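 VCAM-1 ELISA read 24 h after chemical dosing of HUVEC in the BioMAP 4H system, with gain or loss of signal fitted relative to DMSO. Parallel SRB staining (560 nm) checked overt cytotoxicity.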
# [11] = read-out: Interferon-gamma inducible Protein 10 (IP10), CXCL10 (gene 3627); assay: BSK_BE3C_IP10: BioMAP Diversity Plus: BE3C Assay for Interferon-gamma inducible Protein 10 (IP10) Biomarker Activity (AID 2283034); conditions: primary human bronchial epithelial cells; actives raise or lower the signal
# How it was run: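 IP-10 quantified by ELISA in human primary bronchial epithelial cell cultures at 24 hours post-dosing. Gain or loss of signal fitted relative to DMSO; parallel SRB staining assessed overt cytotoxicity.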
# [12] = read-out: Monokine induced gamma interferon (MIG), CXCL9 (gene 4283); assay: BSK_BE3C_MIG: BioMAP Diversity Plus: BE3C Assay for Monokine induced gamma interferon (MIG) Biomarker Activity (AID 2283035); conditions: primary human bronchial epithelial cells; actives raise or lower the signal
# How it was run: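 ELISA quantified MIG after 24 h exposure of primary bronchial epithelial cultures, analysed in both directions relative to DMSO. Cytotoxicity tracked in parallel cultures by sulforhodamine B staining.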
# [13] = read-out: Transforming growth factor beta 1 (TGFb1), TGFB1 (gene 7040); assay: BSK_BE3C_TGFb1: BioMAP Diversity Plus: BE3C Assay for Transforming growth factor beta 1 (TGFb1) Biomarker Activity (AID 2283036;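 also: TGF-b1 protein level measured by ELISA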); conditions: primary human bronchial epithelial cells; actives raise or lower the signal
# How it was run: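 ELISA readout of TGF-b1 from human lung bronchial epithelial primary cells, taken 24 h post-treatment. Gain or loss of signal fitted relative to DMSO baseline, with parallel SRB staining for overt cytotoxicity.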
# [14] = read-out: Plasminogen activator inhibitor-1 (PAI1), SERPINE1 (gene 5054); assay: BSK_BE3C_PAI1: BioMAP Diversity Plus: BE3C Assay for Plasminogen activator inhibitor-1 (PAI1) Biomarker Activity (AID 2283037); conditions: primary human bronchial epithelial cells; actives raise or lower the signal
# How it was run: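 PAI-1 was measured by ELISA in human primary bronchial epithelial cultures 24 h after chemical dosing, with cytotoxicity checked by SRB total-protein staining in parallel cultures. Activity was fitted in both directions relative to DMSO.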
# [15] = read-out: urokinase plasminogen activator (uPA), PLAU (gene 5328); assay: BSK_BE3C_uPA: BioMAP Diversity Plus: BE3C Assay for urokinase plasminogen activator (uPA) Biomarker Activity (AID 2283038); conditions: primary human bronchial epithelial cells; actives raise or lower the signal;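 as to outcome: uPA protein level quantified by ELISA in cell cultures; uPA read one day after compound addition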
# How it was run: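 Bronchial epithelial cells (human, primary); chemical 24 h; uPA by ELISA; bidirectional fit vs DMSO. SRB (0.1%, after 10% TCA fixation, 560 nm) in parallel cultures for cytotoxicity.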
# [16] = read-out: Urokinase-type plasminogen activator receptor (uPAR), PLAUR (gene 5329); assay: BSK_BE3C_uPAR: BioMAP Diversity Plus: BE3C Assay for Urokinase-type plasminogen activator receptor (uPAR) Biomarker Activity (AID 2283039); conditions: primary human bronchial epithelial cells; actives raise or lower the signal;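 as to outcome: cells exposed to compound for one day before measurement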
# How it was run: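 uPAR levels were measured by ELISA after 24 h compound treatment of primary human bronchial epithelial cells, fitted in both directions relative to DMSO. Parallel SRB staining served as the cytotoxicity read-out.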
# [17] = read-out: Interleukin-6 (IL6), IL6 (gene 3569); assay: BSK_CASM3C_IL6: BioMAP Diversity Plus: CASM3C Assay for Interleukin-6 (IL6) Biomarker Activity for (AID 2283040); conditions: primary human coronary artery smooth muscle cells; actives raise or lower the signal
# [18] = read-out: Tissue plasminogen activator (tPA), PLAT (gene 5327); assay: BSK_BE3C_tPA: BioMAP Diversity Plus: BE3C Assay for Tissue plasminogen activator (tPA) Biomarker Activity (AID 2283041); conditions: primary human bronchial epithelial cells; actives raise or lower the signal;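 as to outcome: tPA level quantified by ELISA one day after compound addition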
# How it was run: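 tPA measured by ELISA 24 h after dosing human primary bronchial epithelial cells (BE3C system). Changes in either direction were fitted against DMSO. Parallel cultures were stained with SRB to flag overt cytotoxicity.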
# [19] = read-out: Interleukin-8 (IL8), CXCL8 (gene 3576); assay: BSK_CASM3C_IL8: BioMAP Diversity Plus: CASM3C Assay for Interleukin-8 (IL8) Biomarker Activity (AID 2283042); conditions: primary human coronary artery smooth muscle cells; actives raise or lower the signal;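 also: IL-8 protein level quantified by ELISA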
smiles,measurement,setting,value
O=C(Nc1ccccc1SSc1ccccc1NC(=O)c1ccccc1)c1ccccc1,outcome,[1],inactive
same,outcome,[2],inactive
same,outcome,[3],inactive
same,AC50,[4],14.1 µM (active)
same,outcome,[5],inactive
same,outcome,[6],inactive
same,outcome,[7],inactive
same,AC50,[8],5.7 µM (active)
same,outcome,[9],inactive
same,AC50,[10],20 µM (active)
same,AC50,[11],1.03 µM (active)
same,outcome,[12],inactive
same,outcome,[13],inactive
same,outcome,[14],inactive
same,outcome,[15],inactive
same,outcome,[16],inactive
same,outcome,[17],inactive
same,outcome,[18],inactive
same,outcome,[19],inactive
CCOC(=O)c1ccccc1C(=C1C=C(Br)C(=O)C(Br)=C1)c1cc(Br)c(O)c(Br)c1,AC50,[1],23.6 µM (active) and 21.7 µM (active)
same,AC50,[2],21.7 µM (active) and 23.7 µM (active)
same,outcome,[3],inactive
same,AC50,[5],21.9 µM (active) and 19.8 µM (active)
same,AC50,[6],19.1 µM (active) and 20.3 µM (active)
same,AC50,[7],12.5 µM (active)
same,outcome,[7],inactive
same,AC50,[8],18.5 µM (active) and 19.2 µM (active)
same,AC50,[9],15.6 µM (active) and 15.8 µM (active)
same,AC50,[10],20.6 µM (active) and 20.1 µM (active)
same,AC50,[11],3.73 µM (active) and 3.06 µM (active)
same,AC50,[12],5.86 µM (active) and 5.17 µM (active)
same,AC50,[14],2.48 µM (active)
same,AC50,[15],3.81 µM (active) and 4.21 µM (active)
same,AC50,[16],7.89 µM (active) and 4.27 µM (active)
same,outcome,[17],inactive
same,AC50,[18],2.55 µM (active) and 2.71 µM (active)
same,outcome,[19],inactive
COc1ccc2nc(N)sc2c1,outcome,[1],inactive
same,outcome,[2],inactive
same,outcome,[3],inactive
same,outcome,[4],inactive
same,outcome,[5],inactive
same,outcome,[6],inactive
same,outcome,[7],inactive
same,outcome,[8],inactive
same,outcome,[9],inactive
same,outcome,[10],inactive
same,outcome,[11],inactive
same,outcome,[12],inactive
same,outcome,[13],inactive
same,outcome,[14],inactive
same,outcome,[15],inactive
same,outcome,[16],inactive
same,outcome,[17],inactive
same,outcome,[18],inactive
same,outcome,[19],inactive
